Reference: PubChem BioAssay (NCATS)
Inconclusive results are not listed. Entries that show only a call come without a potency. The source made the active and inactive calls. Unless noted, calls follow the shape of the dose curve; as a rule, active = well fitted curve in the direction sought with a large enough effect in the repeat runs; inconclusive = weak or mixed curves; inactive = no such curve, though single readings can be large; an effect the other way counts as inactive or inconclusive.

Molecular target: Nuclear receptor ROR-gamma (Homo sapiens) (UniProt P51449)
Sequence (P51449 whole entry, looked up): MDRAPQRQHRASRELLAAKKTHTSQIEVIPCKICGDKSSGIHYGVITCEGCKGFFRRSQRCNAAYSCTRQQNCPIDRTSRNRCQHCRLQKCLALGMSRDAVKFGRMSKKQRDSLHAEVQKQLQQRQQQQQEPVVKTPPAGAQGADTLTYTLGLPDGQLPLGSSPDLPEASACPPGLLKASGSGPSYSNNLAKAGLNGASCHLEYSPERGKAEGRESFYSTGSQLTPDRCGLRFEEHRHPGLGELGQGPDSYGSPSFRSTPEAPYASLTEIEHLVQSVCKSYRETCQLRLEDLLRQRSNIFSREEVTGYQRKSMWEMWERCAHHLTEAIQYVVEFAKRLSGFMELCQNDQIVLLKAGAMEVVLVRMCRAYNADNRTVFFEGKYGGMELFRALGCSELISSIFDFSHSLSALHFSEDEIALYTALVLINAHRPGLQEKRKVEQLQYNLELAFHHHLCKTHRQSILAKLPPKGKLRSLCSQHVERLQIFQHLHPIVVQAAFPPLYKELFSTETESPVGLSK
Experiment: qHTS assay for small molecule antagonists of the retinoid-related orphan receptor gamma (ROR-gamma) signaling pathway (AID 651802; active = well fitted curve in the direction sought with a large enough effect; an effect the other way counts as inactive or inconclusive; also: nearly all actives have a fitted effect of over 60% in size; also: potency is read from the fitted curve at half-maximal effect)
Details: ROR-gamma antagonist cell reporter assay; series mostly up to 92.2 µM
Summary of the method: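 Doxycycline-induced reporter activity in engineered CHO cells (TET-inducible ROR, RORE-LUC) was measured by luminescence after 16hr compound exposure at 37C.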
With `CC(C)NC(C)C` the Potency was “inactive”. For `NCCc1ccc(O)cc1`, the Potency was “inactive”. In the case of `CC(C)c1cccc(C(C)C)c1O`, the Potency is reported as “inactive”. With `Nc1ccccc1C(=O)O` the Potency was “inactive”. For `CCC(C)(C)c1ccc(O)cc1`, the Potency was “inactive”. In the case of `C[C@]12CCC(=O)C=C1CC[C@@H]1[C@@H]2CC[C@]2(C)C(=O)CC[C@@H]12`, the Potency is reported as 33.5 µM (active). With `COc1cc(OC)c(OC)cc1C=O` the Potency was “inactive”. For `C[C@]12CCC(=O)C=C1CC[C@@H]1[C@@H]2CC[C@@]2(C)[C@H]1CC[C@]2(C)O`, the Potency was 16.8 µM (active). For `Oc1ccc(Cl)cc1`, the Potency was “inactive”. For `CCCC(C)(COC(N)=O)COC(N)=O`, the Potency was “inactive”. In the case of `O=P1(N(CCCl)CCCl)NCCCO1` (centres undefined), the Potency is reported as “inactive”. In the case of `COC(=O)C(c1ccccc1)C1CCCCN1` (centres undefined), the Potency is reported as “inactive”. In the case of `Nc1ccccc1`, the Potency is reported as “inactive”. In the case of `COP(=S)(OC)Oc1ccc(SC)c(C)c1`, the Potency is reported as “inactive”.

Molecular target: Arylsulfatase A (Homo sapiens) (UniProt P15289)
Sequence (P15289 whole entry, looked up): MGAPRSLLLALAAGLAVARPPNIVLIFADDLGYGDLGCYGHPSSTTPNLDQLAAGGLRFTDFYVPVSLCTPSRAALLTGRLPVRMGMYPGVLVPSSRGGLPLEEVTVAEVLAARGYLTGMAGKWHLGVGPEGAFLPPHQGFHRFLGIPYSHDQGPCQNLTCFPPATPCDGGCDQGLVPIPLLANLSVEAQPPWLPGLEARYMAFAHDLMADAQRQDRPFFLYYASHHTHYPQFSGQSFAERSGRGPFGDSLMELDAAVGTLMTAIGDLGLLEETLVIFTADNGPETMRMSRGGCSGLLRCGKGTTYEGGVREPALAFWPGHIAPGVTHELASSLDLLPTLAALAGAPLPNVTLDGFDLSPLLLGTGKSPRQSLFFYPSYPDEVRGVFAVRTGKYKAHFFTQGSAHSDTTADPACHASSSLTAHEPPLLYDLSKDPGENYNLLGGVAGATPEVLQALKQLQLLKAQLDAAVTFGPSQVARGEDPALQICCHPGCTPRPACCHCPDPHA
Experiment: qHTS screen for enhancers of Arylsulfatase A (ASA1): LOPAC Validation Assay (AID 720538; active = well fitted curve in the direction sought with a large enough effect; an effect the other way counts as inactive or inconclusive)
Details: ASA enzyme activity, LOPAC qHTS enhancer assay; series mostly up to 57.5 µM
Summary of the method: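 SV40-transformed skin fibroblasts from an MLD patient (ASA-I179S) were treated with compounds for 48h at 37 degree C, then lysed with 0.5mM pNCS final substrate for 14h at room temperature; NaOH stop, fluorescence read (Ex=525 nm; Em=598 nm).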
For `NCCc1ccc(O)cc1`, the outcome was “inactive”. With `CC(C)c1cccc(C(C)C)c1O` the outcome was “inactive”. With `O=C(O)CCCc1ccc(N(CCCl)CCCl)cc1` the outcome was “inactive”. For `O=P1(N(CCCl)CCCl)NCCCO1` (centres undefined), the outcome was “inactive”. With `NCCCNCCSP(=O)(O)O` the outcome was “inactive”.

Tested on: not listed separately
Experiment: qHTS for compounds that reverse cellular toxicity of Amyloid beta (A-beta) peptide in yeast: LOPAC Validation Assay (AID 720559; active = well fitted curve in the direction sought with a large enough effect; an effect the other way counts as inactive or inconclusive)
Details: yeast expressing A-beta; series mostly up to 46.1 µM
Summary of the method: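 Yeast cells expressing toxic A-beta were combined with pinned compounds in growth medium and incubated 48 hr at 30 C. Growth was read as absorbance at 600 nm and normalized to DMSO and to an equimolar FeCl3/clioquinol positive control.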
For `NCCc1ccc(O)cc1`, the outcome was “inactive”. For `CC(C)c1cccc(C(C)C)c1O`, the outcome was “inactive”. With `O=C(O)CCCc1ccc(N(CCCl)CCCl)cc1` the outcome was “inactive”. In the case of `O=P1(N(CCCl)CCCl)NCCCO1` (centres undefined), the outcome is reported as “inactive”.

Tested on: not listed separately
Experiment: qHTS for Activators of Parkin Expression: LOPAC Validation Assay (NLuc Reporter) (AID 720572; active = well fitted curve in the direction sought with a large enough effect; an effect the other way counts as inactive or inconclusive)
Details: Parkin promoter NanoLuc reporter cells, luminescence, percent of positive control, DMSO as zero; series mostly up to 46.1 µM
Summary of the method: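 Cells harboring the Parkin-promoter coincidence reporter were treated for 24 h at seven concentrations. NLuc output was measured sequentially after the FLuc channel and scaled between DMSO and positive control values.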
For `NCCc1ccc(O)cc1`, the outcome was “inactive”. For `CC(C)c1cccc(C(C)C)c1O`, the outcome was “inactive”. For `O=C(O)CCCc1ccc(N(CCCl)CCCl)cc1`, the outcome was “inactive”. For `O=P1(N(CCCl)CCCl)NCCCO1` (centres undefined), the outcome was “inactive”.

Tested on: not listed separately
Experiment: qHTS assay for small molecule agonists of the antioxidant response element (ARE) signaling pathway measured by Nrf2-dependant transcriptional activity (AID 720636);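 also: HepG2 cells with an ARE-driven luciferase reporter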
Details: ARE-luc HepG2, Nrf2 luciferase reporter, 16 h; series mostly up to 92.4 µM
Summary of the method: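 First, ARE-luc HepG2 cells attached for 6 hr at 37 C in 1% dialyzed FBS medium. Next, compound or DMSO was added and incubated 16 hr. Finally, ONE-Glo reagent was added and luminescence measured after 30 min.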
With `Nc1ccc([As](=O)(O)O)cc1` the outcome was “inactive”. For `CC(C)NC(C)C`, the outcome was “inactive”. For `NCCc1ccc(O)cc1`, the outcome was “inactive”. In the case of `CC(C)c1cccc(C(C)C)c1O`, the outcome is reported as “inactive”. With `Nc1ccccc1C(=O)O` the outcome was “inactive”. With `CCC(C)(C)c1ccc(O)cc1` the outcome was “inactive”. In the case of `C[C@]12CCC(=O)C=C1CC[C@@H]1[C@@H]2CC[C@]2(C)C(=O)CC[C@@H]12`, the outcome is reported as “inactive”. With `O=C1c2ccccc2C(=O)C1C(=O)C(c1ccccc1)c1ccccc1` the outcome was “inactive”. In the case of `O=C(O)CCCc1ccc(N(CCCl)CCCl)cc1`, the outcome is reported as “inactive”. With `Nc1nc(N)nc(NC2CC2)n1` the outcome was “inactive”. With `CC1(C)C(C=C(Cl)Cl)C1C(=O)OC(C#N)c1cccc(Oc2ccccc2)c1` (centres undefined) the outcome was “inactive”. For `COc1cc(OC)c(OC)cc1C=O`, the outcome was “inactive”. For `COP(=S)(OC)SCN1C(=O)c2ccccc2C1=O`, the outcome was “inactive”. For `C[C@]12CCC(=O)C=C1CC[C@@H]1[C@@H]2CC[C@@]2(C)[C@H]1CC[C@]2(C)O`, the outcome was “inactive”. For `CN1C[C@H](C(=O)N[C@]2(C)O[C@@]3(O)[C@@H]4CCCN4C(=O)[C@H](Cc4ccccc4)N3C2=O)C=C2c3cccc4[nH]cc(c34)C[C@H]21`, the outcome was “inactive”. In the case of `Oc1ccc(Cl)cc1`, the outcome is reported as “inactive”. In the case of `CCCC(C)(COC(N)=O)COC(N)=O`, the outcome is reported as “inactive”. In the case of `O=P1(N(CCCl)CCCl)NCCCO1` (centres undefined), the outcome is reported as “inactive”. With `C[C@]1(O)CC[C@H]2[C@@H]3CCC4=CC(=O)CC[C@]4(C)[C@@]3(F)[C@@H](O)C[C@@]21C` the outcome was “inactive”. In the case of `CC(C)(C)c1ccc(O)cc1`, the outcome is reported as “inactive”. For `COC(=O)C(c1ccccc1)C1CCCCN1` (centres undefined), the outcome was “inactive”. With `COP(=S)(OC)Oc1cc(Cl)c(Cl)cc1Cl` the outcome was “inactive”. For `Clc1ccc(C(c2ccc(Cl)cc2)C(Cl)(Cl)Cl)cc1`, the outcome was “inactive”. For `[N-]=[N+]=CC(=O)OC[C@H](N)C(=O)O`, the outcome was “inactive”. With `CCOC(=O)CC(SP(=S)(OC)OC)C(=O)OCC` (centres undefined) the outcome was “inactive”. In the case of `Nc1ccccc1`, the outcome is reported as “inactive”. For `COP(=S)(OC)Oc1ccc(SC)c(C)c1`, the outcome was “inactive”.
